# A selection: hits, their analogues and other compounds. The true share with any hit is near 4.7%.
# TROY NFkB inh = inhibitors of TROY-driven NF-kB signaling, primary screen, Q293 LMP1-TROYcd cells, NF-kB luciferase, uHTS; 360,000 tested, 0.98% active; Q293 LMP1-TROYcd NF-kB luciferase reporter, 4 h; inhibition, % at 10 µM;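 active means compounds whose plate-normalised and pattern-corrected inhibition of the luciferase reporter signal at the single screening dose is 50% or more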
# TWEAK-Fn14 inh = inhibitors of TWEAK-Fn14 signaling, primary screen, luciferase reporter cells, uHTS; inhibition, % at 10 µM; TWEAK-stimulated Fn14 reporter cells, luciferase luminescence, 8 h; 360,000 tested, 2% active; in the data active means inhibition above about 50%
# EBV LMP1 NFkB = EBV LMP1-driven NF-kappaB luciferase reporter inhibitors, primary screen, cell-based, luminescence, single point; inhibition, % at 12.5 µM; AID 504558, 2011; LMP1-induced NF-kappaB luciferase reporter cells; 350,000 tested, 0.69% active; in the data active means inhibition above about 41%
# HSF-1 act = HSF-1 activators, primary screen, NIH3T3-HGL cells, MG132 stress, luminescence, single point; activation, % at 9 µM; 300,000 tested, 1.7% active; NIH3T3-HGL HSF-1 luciferase reporter, 8 h; 100% = twice DMSO control signal;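 active means mean replicate activation of at least 50% with a set share of replicates each reaching 50%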
# HSF1 inhib = HSF1 inhibitors in luciferase reporter cells, primary screen, cell-based, NIH3T3, luminescence; NIH3T3-HGL HSE-luciferase, MG132-induced, luminescence 8 h; active compounds read low; activity change, negative = inhibition, % at 7.5 µM (by protocol); 300,000 tested, 0.77% active;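 active means more than half of replicate wells show activity change below -50%, luminescence cut by over half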;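 further: luciferase reports HSF-1 transcriptional activity via heat shock element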
# HSP90 inh = HSP90 inhibitors, primary screen, cell lysate, luminescence | Heat shock protein HSP 90 (rabbit reticulocyte lysate; luciferase refolding) | Rabbit reticulocyte lysate, luciferase refolding luminescence, 3 h | inhibition, % at 5.6 µM | 290,000 tested, 0.91% active | AID 1789, 2009;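 active means inhibition above the screen-wide mean plus 3 SD, computed separately per campaign, cut at about 16% in these data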;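 further: inhibitors lower the luminescence because luciferase stays unfolded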
# A number is an active result; 0 = inactive; ? = inconclusive; - = no result shown.
SMILES,TROY NFkB inh,TWEAK-Fn14 inh,EBV LMP1 NFkB,HSF-1 act,HSF1 inhib,HSP90 inh
CN1CCN(C(=O)CCS(=O)(=O)c2cc3c(cc2Cl)NC(=O)CO3)CC1,0,0,0,0,0,0
COc1ccc(OCCN(C)Cc2c(O)ccc3ccccc23)cc1,0,0,0,130,0,0
CCOc1ccc(-n2c(C)cc(/C=N/Nc3nc(C)cc(=O)[nH]3)c2C)cc1,0,0,0,0,0,0
O=c1c2cc(N3CCOCC3)ccc2[nH]c(=S)n1Cc1ccc(Cl)cc1,0,0,0,55.6,0,0
O=C1COc2cc(S(=O)(=O)CCC(=O)N3CCCCC3)c(Cl)cc2N1,0,98.0,0,0,0,0
CCc1ccccc1-n1ncc(C(=O)Nc2ccc(OC)cc2)c1C,0,0,79,-,-,-
COC(=O)c1ccc2c(c1)C(C)(C)C(/C=C/c1ccc(O)cc1)=[N+]2C,0,94,89,85,0,0
Cc1ccc(CNC(=O)CSc2nc3ccccc3[nH]2)cc1,0,0,0,0,0,0
Oc1cccc(/C=C/c2ccc3cccc(O)c3n2)c1,0,0,0,0,0,0
Cc1cccc(C)c1NS(=O)(=O)c1ccc(NC(=O)c2ccc(Cl)c([N+](=O)[O-])c2)cc1,68.3,86.7,0,0,0,0
CCc1nc(OCc2ccco2)c2sc3nc4c(cc3c2n1)COC(C)(C)C4,0,0,0,-,-,16.1
COc1ccc(C(=O)N2CCCCC2c2cc(C(=O)NCc3ccc(F)cc3)no2)cc1 (stereo not given),0,0,-,-,-,-
O=C(NCc1ccc(F)cc1)c1cc(C2CCCCN2C(=O)CCCc2ccccc2)on1 (stereo not given),0,0,-,-,-,-
COc1ccc(NC(=O)C[C@H]2C(=O)N(C3CCCCC3)C[C@@H]2C)cc1,0,0,0,-,-,-
COc1ccccc1C1CCN(Cc2ccc(Cl)c(Cl)c2)CC1,0,0,0,0,0,0
COc1cccc(N/C(SCc2cccc([N+](=O)[O-])c2)=C(/C#N)C(=O)NCc2cccs2)c1,0,0,0,75,0,0
O=C(Nc1cccc(C(F)(F)F)c1)Nc1nnc([C@@H]2C[C@H](O)[C@@H](CO)O2)s1,0,55.1,-,-,-,-
COc1ccc(C2=NN3C(C2)c2ccccc2OC32C(=O)N(C)c3ccccc32)cc1 (stereo not given),0,0,0,92,0,0
C[C@H]1CN([C@@H](C)CO)C(=O)CCCn2cc(nn2)CO[C@@H]1CN(C)C(=O)Cc1ccccc1,0,0,0,-,-,-
COC1=C(OC)C(=O)C(Sc2ccc3ccccc3c2)=CC1=O,0,58,0,-,-,-
CCOC(=O)C(=CNc1ccc(S(N)(=O)=O)cc1)C(=O)OCC,0,0,0,0,0,0
N#C/C(=C\c1ccc(OCc2ccc(Br)cc2)cc1)C(=O)Nc1cccc(C(=O)O)c1,0,0,0,72.2,0,0
CC(c1ccc2ccccc2c1)c1ccccc1C(=O)O (stereo not given),0,0,0,-,-,-
Cc1ccc(S(=O)(=O)N2CC3(O)CN(C(=O)OC(C)C)N(C(=O)OC(C)C)CC3(OC(=O)NCc3ccccc3)C2)cc1 (stereo not given),0,0,0,-,-,-
CC1(C)OC(=O)C2=C(C[C@@H](CCc3ccccc3)O[C@H]2C2CCCC2)O1,0,0,-,-,-,-
SMILES,TROY NFkB inh,TWEAK-Fn14 inh,EBV LMP1 NFkB,HSF-1 act,HSF1 inhib,HSP90 inh
CC(C)CC(NC(=O)c1ccco1)C(=O)Nc1ccc2c(c1)OCCO2 (stereo not given),0,76,0,0,?,0
CC(C)CCN1C(=O)c2ccccc2C1c1nnnn1-c1ccc2c(c1)OCCO2 (stereo not given),0,0,-,-,-,-
N#Cc1ccc(S(=O)(=O)N2CCCCC2c2cc(C(=O)NCc3ccccc3)no2)cc1 (stereo not given),0,0,-,-,-,-
COC(=O)c1ccc(NC(=O)c2nc(S(=O)(=O)Cc3cccc(C)c3)ncc2Cl)cc1,75.9,71.6,0,0,-86.0,0
O=C(Nc1ccccc1)Nc1nnc(-c2ccccc2)o1,0,0,0,0,0,0
N#Cc1ccc(NC(=O)Nc2ccc(Oc3ccc(NC(=O)Nc4ccc(C#N)cc4)cc3)cc2)cc1,62,105,0,0,0,0
COc1ccc(OC)c(CN2C(=O)CCC2(C)c2nnnn2-c2c(C)cccc2C)c1 (stereo not given),0,0,-,-,-,-
COc1cccc(NC(=O)c2nc(SC)ncc2Cl)c1,0,0,0,0,0,0
NC(=O)c1c(NC(=O)c2ccccc2)sc2c1CCc1ccccc1-2,0,56,0,74,0,0
CC(C)N1CCN(c2ccc(OCC3COC(Cn4cncn4)(c4ccc(Cl)cc4Cl)O3)cc2)CC1 (stereo not given),0,0,0,-,-,-
